Hit rate of the full screen: of about 320,000 compounds, about 620 (0.19%) were called active. Roughly 6% stayed inconclusive and do not appear here. The sample as a whole holds a higher share of actives than the screen did. Values without a mark were called inactive. No stated cut-off is given here; in the data, active means activation above about 80%; inconclusive means between about 30% and that limit; inactive means weaker than that.
Target: Transient receptor potential cation channel subfamily V member 1 (Homo sapiens) (UniProt Q8NER1)
Sequence (Q8NER1 whole entry, looked up): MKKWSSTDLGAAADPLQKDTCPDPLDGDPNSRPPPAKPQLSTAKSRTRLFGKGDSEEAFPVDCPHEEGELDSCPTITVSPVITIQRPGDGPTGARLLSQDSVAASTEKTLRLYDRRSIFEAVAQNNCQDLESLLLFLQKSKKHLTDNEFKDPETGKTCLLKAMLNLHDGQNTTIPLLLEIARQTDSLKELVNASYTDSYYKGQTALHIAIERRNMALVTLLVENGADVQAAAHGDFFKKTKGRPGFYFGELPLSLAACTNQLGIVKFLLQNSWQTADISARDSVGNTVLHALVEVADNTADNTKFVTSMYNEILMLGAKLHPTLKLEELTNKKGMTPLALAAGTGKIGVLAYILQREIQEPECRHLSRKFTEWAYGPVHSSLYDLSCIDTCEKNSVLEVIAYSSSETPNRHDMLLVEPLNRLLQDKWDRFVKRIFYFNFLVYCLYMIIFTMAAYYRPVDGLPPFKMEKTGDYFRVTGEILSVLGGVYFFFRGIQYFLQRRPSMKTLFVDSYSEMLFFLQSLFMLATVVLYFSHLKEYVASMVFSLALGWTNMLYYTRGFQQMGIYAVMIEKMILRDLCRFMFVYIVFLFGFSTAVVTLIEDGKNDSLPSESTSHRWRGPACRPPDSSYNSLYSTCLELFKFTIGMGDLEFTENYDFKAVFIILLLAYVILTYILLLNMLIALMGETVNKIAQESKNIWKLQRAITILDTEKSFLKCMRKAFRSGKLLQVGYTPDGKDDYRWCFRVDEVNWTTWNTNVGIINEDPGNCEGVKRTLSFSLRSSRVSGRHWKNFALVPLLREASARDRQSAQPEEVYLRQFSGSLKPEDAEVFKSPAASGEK
Assay: HTS Assay for Compounds that Act as Agonists of the Vanilloid Receptor 1; further: 0% is about no effect
Details: TRPV1-expressing cells, Fluo-8 calcium influx, agonist mode; at 8.33 µM; stronger effect = higher value
Description: The transient receptor potential ion channel, family V, number 1, (TRPV1) is one of the most important molecular transducers of painful stimuli and a potential target for analgesic drug development. Although recent clinical trials with orthosteric antagonists have not produced a successful drug because of a hyperthermia side effect and their tendency to block thermal noxious pain, this ion channel is undeniably well placed in the pain pathway, and the idea of blocking pain signals before they enter the CNS is an excellent concept and of proven efficacy when TRPV1 agonists are used. We propose a new approach involving allosteric modulation to impose an activity-dependent constraint within the context of inflammation and tissue damage that would alter the responsiveness of the channel in a way that an orthosteric vanilloid antagonist cannot achieve. We believe that the allosteric modulator approach has not been explored for this target. The main goal of this proposal is to identify additional, new, potent allosteric modulators of TRPV1 that can be used to investigate TRPV1 function. Our recent report provides evidence of proof of concept, but the compounds are just at the edge of utility in terms of potency. […] The question of whether they can be used as analgesic agents is complex, but if suitable compounds are identified then testing for analgesic properties will be conducted. NIH Chemical Genomics Center [NCGC] NIH Molecular Libraries Probe Centers Network [MLPCN] MLPCN Grant: MH089480-1A1 Assay Submitter (PI): Michael Iadarola, National Institute of Dental and Cranofacial Research
Upon TRPV1 activation in TRPV1 cells, the channel opens and extracellular cations flow through the channel into the cytosol. A calcium binding dye (Fluo-8) becomes fluorescent when bound to calcium. This dye is pre-loaded into cells and is used as a marker for calcium influx. The amount of accumulated calcium is precisely quantified using the FDSS kinetic reader and the calcium dye. For the HTS assay, freshly prepared cells are plated at a density of 2000/well in 3 ul medium in 1536-well plates and cultured overnight at 35.5C. Cells will be loaded with 1 ul of the homogeneous calcium dye (ABD Bioquest) at room temperature for 40 to 90 minutes. Plates will be loaded into the FDSS kinetic reader and a 1 sec / cycle for 10 second baseline signal will be measured. Compound library will then be added with a pintool at 23 nl and measured kinetically for 3 minutes. This portion of the read is considered the agonist portion of the screen. Following the 3 minutes of incubation, an on board pipettor will deliver 1 ul of capsaicin for a final concentration equal to the EC20. Signal will be measured kinetically for an additional 2 minutes. This portion of the read is considered the allosteric enhancer portion of the screen. The FDSS reader has a standard filter set capable of measuring calcium bound Fluo-8 (ex=480 and em=520 nm).

SMILES	activation
COc1cc(C(=O)OCC(=O)NC23CC4CC(CC(C4)C2)C3)cc(OC)c1OC	21.9%
COc1ccccc1Nc1nnc(SC(C)C(=O)NC2CC2)s1 (stereo not drawn)	0.405%
COc1cc(/C=N/NC(=O)c2ccc(N3CCCC3=O)cc2)ccc1O	82.8% (active)
CCOc1cc(NC(=O)Nc2ccccc2)c(OCC)cc1NC(=O)CC	3.84%
C/C(=N\NC(=S)Nc1ccc(C)cc1)c1cc2ccccc2o1	4.04%
COc1cc(OC)cc(-c2c(-c3cccs3)c3cc(-c4ccc(OC)cc4F)ccc3n2C)c1	-2.36%
CC(C)(C)c1ccc(NC(=O)NCc2ccco2)cc1	89.3% (active)
CCOc1ccc(CCNC(=O)Nc2ccccc2)cc1OCC	91.3% (active)
O=C(CSc1nnc(CN2CCCC2)n1-c1ccc(F)cc1)c1ccc2c(c1)OCO2	4.88%
CCN(CC)S(=O)(=O)c1ccc(N2CCOCC2)c(NC(=O)C(C)Oc2ccc(F)cc2)c1 (stereo not drawn)	25.5%
COc1cccc(C(=O)Nc2nc3ccc(S(C)(=O)=O)cc3s2)c1	-1.41%
CN(C)c1ccc(/C=C/C(=O)c2ccc(C(C)(C)C)cc2)cc1[N+](=O)[O-]	-0.491%
COc1ccc(NC(=O)CC2SC(N3CCCCC3)=NC2=O)cc1OC (stereo not drawn)	1.55%
Cc1ccc(C(=O)CN2C(=O)NC3(CCOc4ccccc43)C2=O)s1 (stereo not drawn)	-5.77%
COc1ccc(Cl)cc1NC(=O)CCN1CCOCC1	-0.647%
Cc1sc2ncnc(N3CCC(C(=O)Nc4ccc(F)cc4Cl)CC3)c2c1C	1.84%
COc1ccccc1CNS(=O)(=O)c1cc(C(=O)NCc2ccccn2)c(Cl)cc1Cl	-2.79%
O=C(O)c1ccc(N/N=C/c2cn(-c3ccccc3)nc2-c2cccs2)cc1	-2.97%
Cc1nc(SCC(=O)NC2CCCCC2C)c(C#N)c(C)c1C (stereo not drawn)	11%
COc1ccc(C)cc1NC(=O)CN1c2cccc3cccc(c23)S1(=O)=O	-0.498%
Cc1nc2c(c(=O)n1Cc1ccco1)c1nc3ccccc3nc1n2Cc1ccccc1	1.97%
O=C(NC1CC1)c1ccc(-c2ccccc2)cc1	83% (active)

SMILES	activation
COc1ccc(S(=O)(=O)N2CCOCC2)cc1NC(=O)CSc1cc(C)ccc1C	18.3%
Cc1ccc2nc(-c3ccncc3)cc(C(=O)Nc3ccc4c(c3)OCCO4)c2c1	-2.26%
O=C(c1cc(COc2cccc(C(F)(F)F)c2)on1)N1CCSCC1	81.1% (active)
CC(=O)Nc1ccc(S(=O)(=O)NC(C)C(=O)OCCOc2ccc(F)cc2)cc1 (stereo not drawn)	3.17%
CN(C(=O)COC(=O)Cn1cnc2c1c(=O)n(C)c(=O)n2C)C1(C#N)CCCCC1	-2.27%
Cc1cnc(NC(=O)c2ccc(Cl)nc2)s1	1.7%
Cc1csc(NC(=O)C2CCN(S(=O)(=O)c3ccccc3)CC2)n1	0.443%
Oc1ccc(Cl)cc1C1C=C(c2ccc3c(c2)OCO3)NC(c2c(F)cccc2Cl)N1 (stereo not drawn)	2.17%
COc1ccc(S(=O)(=O)N2CCN(CC(=O)N3c4ccccc4CC3C)CC2)cc1OC (stereo not drawn)	-0.777%
CC(=O)c1c(C)[nH]c(C(=O)COc2ccc3c(C)cc(=O)oc3c2)c1C	-2.89%
O=C(COC(=O)CCCN1C(=O)c2cccc3cccc(c23)C1=O)NC1CCS(=O)(=O)C1 (stereo not drawn)	-0.543%
CCN1C(=O)C(=O)N(CC(=O)Nc2cc(C)ccc2C)C1=O	-7.91%
N#Cc1ccc(OCC(=O)NC(=O)NC2CCS(=O)(=O)C2)cc1 (stereo not drawn)	-0.359%
COC(=O)c1cc(Oc2ccc(S(=O)(=O)N3CCOCC3)cc2[N+](=O)[O-])cc(C(=O)OC)c1	-0.765%
CCOc1cc(/C=C/C(=O)OCC(=O)NCCN2C(=O)CSC2=O)ccc1OCC(C)C	3.05%
CC(C)N(C(=O)CN1CCN(S(=O)(=O)c2ccc(Br)s2)CC1)C(C)C	17.4%
CCOc1ccc(NC(=O)COC(=O)C2CCC(=O)N2)c([N+](=O)[O-])c1 (stereo not drawn)	2.66%
OCC[C@H]1C[C@H](O)[C@@H](O)[C@]2(Cc3ccccc3CO2)O1	1.78%
O=C(c1ccc(Cl)c(S(=O)(=O)N2CCCCCC2)c1)N1CCN(c2ccc(O)cc2)CC1	13.5%
CCN(CC)c1ccc(NC(=O)c2ccc(Cl)nc2)cc1	82% (active)
C/C(=N\NC(=O)c1cccc(N2CCCC2=O)c1)c1ccc(N)cc1	-0.551%
Cc1cc(C)n2nc(C(=O)Nc3cccc(S(=O)(=O)N4CCOCC4)c3)nc2n1	0.0473%

SMILES	activation
COc1ccc(CCC(=O)N2CCN(S(=O)(=O)c3ccc(OC)cc3)CC2)cc1	16.4%
CSc1ccc(Cl)c(C(=O)OCC(=O)N2CCNC2=O)c1	5.56%
C=C(C)CNc1cc(S(=O)(=O)N2CCOCC2)ccc1Oc1ccccc1	-6.07%
Cc1cccc(OCCC(=O)OCc2csc(CC(=O)Nc3ccccc3C)n2)c1	14.6%
CN(c1ccccc1)S(=O)(=O)c1cccc(NC(=O)Cc2ccc(Cl)cc2)c1	6.78%
Cc1cccc(C)c1NC(=O)COC(=O)c1c(C)nn(-c2ccccc2)c1C	0.597%
COc1ccc(-c2c(-c3cc(OC)cc(OC)c3)n(C)c3ccc(-c4ccn[nH]4)cc23)cc1	-1.55%
CCOc1ccc(OCC(=O)OC(C)C(=O)NC2CCCCC2C)cc1 (stereo not drawn)	11.7%
CC(C)c1ccc(NC(=S)NC2CC3C=CC2C3)cc1 (stereo not drawn)	88.8% (active)
O=C(c1cc2cc(Br)cc(Br)c2oc1=O)N1CCOCC1	87.7% (active)
CC(C)c1ccc(S(=O)(=O)N2CCN(C(C)C(=O)NC3CCCC3)CC2)cc1 (stereo not drawn)	10.1%
CCN(CC(=O)Nc1ccccc1OC)C(=O)CC1CC2CCC1C2 (stereo not drawn)	23.5%
COc1ccc(OC)c(/C=N/NC(=O)c2ccc[n+](CC(=O)c3ccccc3)c2)c1	-2.79%
COc1ccc(CSc2nc(N3CCOCC3)c3c(c2C#N)CC(C)(C)OC3)cc1	80.5% (active)
O=S(=O)(Nc1cccc2cccnc12)c1cccc2cccnc12	3.75%
O=C(NCC1CCCO1)c1cc2c(s1)CCCC2 (stereo not drawn)	17.2%
CC(C)(C)c1ccc(C(=O)NCCC(=O)NCc2ccco2)cc1	25%
CC(C)(C)C(=O)OCc1nc(-c2ccc(O)c(O)c2)cs1	91.2% (active)
COc1ccccc1-c1sc2ccccc2c1-c1ccc(Br)nc1	1.98%
Cc1ccc(NC(=O)CCCNC(=O)c2ccc(Cl)cc2)cc1S(=O)(=O)N1CCCCC1	6.66%
COC(=O)c1ccc(CSc2ccc(S(=O)(=O)N3CCCCC3)cn2)cc1	6.26%
Cc1cc(C(=O)COc2ccc(Br)cc2F)c(C)n1C1CC1	20.7%

SMILES	activation
CCOC(=O)[C@H]1[C@H]2COc3ccc(OC)cc3[C@@H]2N2C(=O)c3ccc(F)cc3NC(=O)[C@@]12C	88.1% (active)
CCCN(CC(=O)NC(=O)NC1CCCCC1)CC(=O)Nc1cc(Cl)ccc1Cl	3.99%
NC(=O)NC(CC(=O)NNC(=O)c1ccccn1)c1ccc(Cl)cc1 (stereo not drawn)	0.614%
Cc1ccc(S(=O)(=O)NCCC(=O)NCc2ccc(Cl)cc2)cc1C	21.8%
CCCN(CC(=O)Nc1ccccc1C)C(=O)c1ccc2[nH]c3c(c2c1)CC(C)CC3 (stereo not drawn)	3.39%
CN1CCN(c2ccc(NC(=O)c3cc(Cl)c4c(c3)OCCO4)cc2)CC1	-4.8%
CCn1c(=O)c(=O)n(CC)c2cc(N3CCCCC3)c(NC(=O)c3ccc(Cl)cc3)cc21	-4.74%
O=C(NC1CCCC1)c1cc(-c2ccccc2)on1	22.2%
Cc1nc(-c2ccc(F)cc2)c(CC(=O)N(C)CC(=O)Nc2c(C)cccc2C)s1	-1.54%
O=C(CSc1ccccc1)Nc1cccc(S(=O)(=O)N2CCCCC2)c1	21.4%
CN(C)CCOc1ccc(Cl)cc1C(C)(C)C	10.6%
CNS(=O)(=O)c1cccc(C(=O)OCCCC(=O)c2ccccc2)c1	4.36%
CC1(C)O[C@@H]2[C@H](O1)[C@@H](COS(=O)(=O)O)O[C@H]2n1ccc(=O)[nH]c1=O	-5.53%
O=C(/C=C\c1cn(-c2ccccc2)nc1-c1cccs1)N1CCOCC1	96.6% (active)
O=C(CSc1ncnc2sccc12)N1CCN(C(=O)c2cccs2)CC1	0.688%
O=C(/C=C/c1ccc(Cl)c([N+](=O)[O-])c1)c1cccnc1	-3.27%
COc1ccccc1C(CNC(=O)c1cccc(S(=O)(=O)Nc2ccc(F)cc2)c1)N(C)C (stereo not drawn)	1.81%
CCN(CC(=O)Nc1ccc(OC)cc1)C(=O)CSCc1ccc(C)cc1	12.3%
O=C(N/N=C/c1cccc(Br)c1)c1ccc(N2CCCC2=O)cc1	14.1%
O=C(Nc1ccc(F)cc1)c1cc2c(s1)CCCC2	87.7% (active)
CCOC(=O)c1ccc(NC(=O)c2cccnc2)cc1	-0.797%
COc1ccc(-c2csc(Cc3nc(O)cs3)n2)cc1	4.2%

— PubChem BioAssay AID540275 (National Center for Advancing Translational Sciences (NCATS), 2011)
